Experiment [1] can be described thus: yeast TOR pathway RPL19A-GFP modulators, primary screen, cell-based, S. cerevisiae, multiplex flow cytometry (AID 1862; in the data active = percent of DMSO control GFP below about 86%;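 note: lower values mimic rapamycin by blocking the RPL19A rise seen in DMSO cells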). The note with it: S. cerevisiae RPL19A-GFP strain, flow cytometry fluorescence, 3 h; at 10 µM; stronger effect = lower value. For orientation: Flow cytometry measures light scatter and fluorescence of single cells or particles in a stream.
A short description of experiment [2]: modulators of MEP2-GFP levels in yeast, primary screen, S. cerevisiae, multiplex flow cytometry (AID 1867;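 active = GFP response, as percent of the DMSO control, above the screen-wide mean plus 3 SD, about 139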;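 note: median GFP channel fluorescence of barcode-gated MEP2-GFP cells measured by flow cytometry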). The note with it: S. cerevisiae MEP2-GFP strain, 3 h, at 10 µM, stronger effect = higher value.
Experiment [3] is described as follows: modulators of CIT2-GFP expression in yeast, primary screen, S. cerevisiae, GFP fusion, multiplex flow cytometry (AID 1870;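 active = percent response above a set limit, the screen-wide mean plus 3 SD, cut at about 130% in these data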;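 note: barcoded CIT2-GFP strain pooled with four other GFP strains with rapamycin as positive control; median GFP fluorescence per well over plate mean of DMSO wells so 100% = DMSO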). The note with it: 3 h, at 10 µM, stronger effect = higher value.
Experiment [4] in a line: modulators of LAP4-GFP expression in yeast, primary screen, S. cerevisiae, multiplex flow cytometry (AID 1873;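 active = GFP signal, as percent of the solvent control, above the screen mean plus 3 SD, about 149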). The note with it: 3 h, at 10 µM, stronger effect = higher value.
Experiment [5] in a line: modulators of AGP1-GFP expression in yeast TOR pathway, primary screen, cell-based, multiplex flow cytometry, S. cerevisiae (AID 1887;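 active = GFP signal above the screen-wide mean plus 3 SD, that is over about 124.5% of the solvent control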;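 note: AGP1-GFP fusion strain of S. cerevisiae within a five-strain barcoded multiplex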). The note with it: 3 h, at 10 µM, stronger effect = higher value.
Experiment [6] can be described thus: inhibitors of CD8+ T cell-vesicle binding, pilot screen, LFA-1/ICAM-1 modulator project, MLPCN validation set, flow cytometry (AID 2523;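 active = response below a set limit, under 55% cells CD8-positive and vesicle-bound, and CD8 cells' 90th-percentile brightness under 279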;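 for vesicle binding response: mean PE anti-B7-1 fluorescence of CD8+ cells relative to row control; 100% = QL9-loaded vesicles with DMSO vehicle in the same plate row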). The note with it: 2C mouse CD8+ T cells, at 7 µM, stronger effect = lower value; double positive events: measured here: CD8+/vesicle+ event percentage.
The target in experiment [7] is Integrin beta-1 (Homo sapiens) + Integrin alpha-4 (Homo sapiens) (UniProt P13612+P05556). Description: inhibition of HUTS-21 binding to VLA-4, pilot screen, VLA-4 allosteric modulator project, U937 cells, HUTS-21 mAb, flow cytometry, validation set (AID 2674;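 active = inhibition above 50%, about 3 SD of the validation set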;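 note: antibody binding induced by the VLA-4 ligand LDV present at three times its Kd; 0% = LDV ligand with antibody and no compound and 100% = antibody without LDV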). The note with it: HUTS-21 LIBS mAb binding, at 6.7 µM, stronger effect = higher value.
Integrin beta-1 (Homo sapiens) + Integrin alpha-4 (Homo sapiens), sequence (P05556 whole entry, looked up): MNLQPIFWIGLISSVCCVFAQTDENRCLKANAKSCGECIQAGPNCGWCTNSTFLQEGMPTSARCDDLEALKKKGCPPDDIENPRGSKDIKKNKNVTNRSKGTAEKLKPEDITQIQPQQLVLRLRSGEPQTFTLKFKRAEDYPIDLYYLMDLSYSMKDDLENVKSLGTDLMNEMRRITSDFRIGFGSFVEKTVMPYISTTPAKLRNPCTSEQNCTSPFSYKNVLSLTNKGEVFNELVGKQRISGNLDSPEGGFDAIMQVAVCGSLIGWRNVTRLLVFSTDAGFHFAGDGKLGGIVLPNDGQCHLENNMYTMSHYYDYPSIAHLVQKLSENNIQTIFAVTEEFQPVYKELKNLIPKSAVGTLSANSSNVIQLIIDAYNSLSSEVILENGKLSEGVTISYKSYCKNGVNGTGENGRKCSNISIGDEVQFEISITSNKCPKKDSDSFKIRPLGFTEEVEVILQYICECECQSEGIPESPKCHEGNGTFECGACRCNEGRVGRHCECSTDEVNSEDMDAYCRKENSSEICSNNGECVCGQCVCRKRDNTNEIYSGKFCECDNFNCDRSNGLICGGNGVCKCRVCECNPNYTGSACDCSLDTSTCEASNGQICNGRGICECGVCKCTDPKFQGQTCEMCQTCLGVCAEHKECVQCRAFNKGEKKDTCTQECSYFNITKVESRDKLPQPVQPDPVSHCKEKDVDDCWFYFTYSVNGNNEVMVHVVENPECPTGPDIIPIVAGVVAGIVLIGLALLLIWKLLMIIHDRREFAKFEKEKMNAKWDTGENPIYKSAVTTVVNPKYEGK
Integrin beta-1 (Homo sapiens) + Integrin alpha-4 (Homo sapiens), sequence (P13612 whole entry, looked up): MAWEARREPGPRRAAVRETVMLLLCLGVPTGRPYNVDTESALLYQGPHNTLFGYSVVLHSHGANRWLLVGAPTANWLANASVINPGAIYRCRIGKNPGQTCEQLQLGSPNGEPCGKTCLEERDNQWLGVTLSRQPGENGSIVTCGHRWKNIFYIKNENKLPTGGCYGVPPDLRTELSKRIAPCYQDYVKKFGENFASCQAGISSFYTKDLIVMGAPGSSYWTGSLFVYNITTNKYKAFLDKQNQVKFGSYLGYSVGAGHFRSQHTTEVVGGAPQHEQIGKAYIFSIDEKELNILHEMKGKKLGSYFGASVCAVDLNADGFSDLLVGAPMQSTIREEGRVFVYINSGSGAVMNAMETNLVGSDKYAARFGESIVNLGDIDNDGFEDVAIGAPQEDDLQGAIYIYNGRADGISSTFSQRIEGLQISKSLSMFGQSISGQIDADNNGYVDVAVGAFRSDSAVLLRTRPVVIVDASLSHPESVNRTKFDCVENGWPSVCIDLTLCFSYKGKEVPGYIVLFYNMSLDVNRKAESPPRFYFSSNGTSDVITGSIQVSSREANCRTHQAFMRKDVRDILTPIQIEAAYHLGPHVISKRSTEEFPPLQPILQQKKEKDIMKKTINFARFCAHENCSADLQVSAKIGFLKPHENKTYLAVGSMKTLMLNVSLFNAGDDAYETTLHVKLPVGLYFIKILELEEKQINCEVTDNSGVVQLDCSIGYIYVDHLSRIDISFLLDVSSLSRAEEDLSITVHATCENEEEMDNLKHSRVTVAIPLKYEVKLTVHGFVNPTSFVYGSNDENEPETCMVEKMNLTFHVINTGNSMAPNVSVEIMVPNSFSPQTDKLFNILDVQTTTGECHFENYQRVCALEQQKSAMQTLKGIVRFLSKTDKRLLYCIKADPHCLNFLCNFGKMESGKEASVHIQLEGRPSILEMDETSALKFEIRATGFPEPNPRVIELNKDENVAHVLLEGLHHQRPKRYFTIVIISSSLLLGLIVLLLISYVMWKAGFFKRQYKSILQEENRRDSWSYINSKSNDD
Experiment [8] can be described thus: superoxide lowering in aged yeast cells, pilot screen, validation compound set (AID 2706;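 active = superoxide response below 65% of plate, a cut near 3 SD across the whole screen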;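 note: yeast exposed to compound for one week at 30 degrees C before staining; 100% = mean of all compound wells on the same plate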). The note with it: S. cerevisiae aging, superoxide DHE fluorescence; at 10 µM; stronger effect = lower value.
Experiment [9] concerns the target Beta-adrenergic receptor kinase 1 (Homo sapiens) (UniProt P25098). Kind of experiment: GRK2 binders displacing RNA aptamer, biochemical, validation, human GRK2, bead flow cytometry (AID 488806;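 active = aptamer binding inhibition above 30%, about 3 SD of noise from non-fluorescent compounds; inactive = inhibition at or below 30%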). The note with it: bead-bound GRK2, FAM-aptamer displacement, at 10 µM, stronger effect = higher value.
Experiment [10] has as its target Beta-2 adrenergic receptor (Homo sapiens) (UniProt P07550). Kind of experiment: beta2AR agonists driving receptor internalization, pilot screen, cell-based, FAP fluorogen, flow cytometry, validation set (AID 504459;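 active = percent response above 42, roughly 3 SD of non-fluorescent test compounds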;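 note: agonist-driven loss of surface beta2AR via internalization measured by FAP dye flow cytometry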). The note with it: Am2.2-beta2AR cells, FAP surface receptor flow cytometry; at 10 µM; stronger effect = higher value.
Experiment [11] concerns the target AP-2 complex subunit beta (Homo sapiens) (UniProt P63010). Kind of experiment: inhibitors of arrestin peptide binding to AP2, pilot screen, biochemical, validation set, GST-AP2 beads, flow cytometry (AID 504541;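 active = inhibition above 54%, about 3 SD of non-fluorescent compounds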;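 note: AP2 carries R879A mutation and is captured from E. coli lysate; bead-bound FITC arrestin peptide fluorescence measuring arrestin peptide binding to AP2; 0% = DMSO wells and 100% = excess unlabeled arrestin peptide control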). The note with it: FITC arrestin peptide, at 10 µM, stronger effect = higher value.
The nature of experiment [12]: yeast V-ATPase proton transport modulators, S. cerevisiae, pHLuorin, HTS validation (AID 504600; in the data active = response above about 15%;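 note: plate controls were DMSO for no effect and reference compound for full effect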). The note with it: S. cerevisiae pHLuorin cytosolic pH, at 10 µM, stronger effect = higher value.
The subject of experiment [13] is anti-desmoglein-3 scFv antibody binding to human DSG3. Description: inhibitors of anti-DSG3 scFv binding to DSG3, pilot screen, biochemical, validation compound set, bead-based, flow cytometry (AID 588368;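 active = binding below the plate cutoff, the plate median minus 3 SD, with a reading above zero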;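 note: signal is the median channel fluorescence of bead-bound GFP antibody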). The note with it: Protein G beads, DSG3-Fc, scFv-GFP binding, at 10 µM, stronger effect = lower value.
Experiment [14] relates to Botulinum neurotoxin type F light chain protease (Clostridium botulinum). Description: Botulinum neurotoxin type F light chain protease inhibition, multiplex microsphere flow cytometry, validation set (AID 588459). The note with it: multiplex microsphere protease substrate cleavage assay, at 10 µM, stronger effect = higher value.
Experiment [15] deals with Botulinum neurotoxin type A (Clostridium botulinum) (UniProt P0DPI0). Description: BoNT/A light chain protease inhibitors, biochemical, multiplex microsphere flow cytometry, validation set (AID 588460). The note with it: at 10 µM, stronger effect = higher value.
Experiment [16] has as its target Lethal factor (Bacillus anthracis) (UniProt P15917). Description: Lethal factor protease inhibitors, Bacillus anthracis, multiplex microsphere cleavage assay, validation set (AID 588461). The note with it: flow cytometry, at 10 µM, stronger effect = higher value.
Experiment [17] in a line: inhibitors of fungal efflux pumps CDR1, CDR2, MDR1, pilot screen, validation compound set, multiplex, phenotypic (AID 588506;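 active = efflux inhibition above 0.42, the validation set average plus 4 SD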;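 note: Nile Red retained in cells so higher fluorescence means more efflux inhibition; 0 = negative control wells and 1 = enniatin B 25 µM full block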). The note with it: S. cerevisiae pump-expressing triplex, Nile Red efflux flow cytometry; at 10 µM; stronger effect = higher value.
Experiment [18] deals with ATP-binding cassette sub-family B member 6 (Homo sapiens) (UniProt Q9NP58). Kind of experiment: ABCB6 transporter inhibitors, pilot screen, K562-ABCB6 cells, flow cytometry, validation set (AID 588550;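 active = inhibition above the screen-wide mean plus 3 SD, about 51%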;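 note: 0% = DMSO wells and 100% = benzethonium chloride 70 µM positive control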). The note with it: K562-ABCB6 porphyrin accumulation, 1 h, at 10 µM, stronger effect = higher value.
ATP-binding cassette sub-family B member 6 (Homo sapiens), sequence (Q9NP58 whole entry, looked up): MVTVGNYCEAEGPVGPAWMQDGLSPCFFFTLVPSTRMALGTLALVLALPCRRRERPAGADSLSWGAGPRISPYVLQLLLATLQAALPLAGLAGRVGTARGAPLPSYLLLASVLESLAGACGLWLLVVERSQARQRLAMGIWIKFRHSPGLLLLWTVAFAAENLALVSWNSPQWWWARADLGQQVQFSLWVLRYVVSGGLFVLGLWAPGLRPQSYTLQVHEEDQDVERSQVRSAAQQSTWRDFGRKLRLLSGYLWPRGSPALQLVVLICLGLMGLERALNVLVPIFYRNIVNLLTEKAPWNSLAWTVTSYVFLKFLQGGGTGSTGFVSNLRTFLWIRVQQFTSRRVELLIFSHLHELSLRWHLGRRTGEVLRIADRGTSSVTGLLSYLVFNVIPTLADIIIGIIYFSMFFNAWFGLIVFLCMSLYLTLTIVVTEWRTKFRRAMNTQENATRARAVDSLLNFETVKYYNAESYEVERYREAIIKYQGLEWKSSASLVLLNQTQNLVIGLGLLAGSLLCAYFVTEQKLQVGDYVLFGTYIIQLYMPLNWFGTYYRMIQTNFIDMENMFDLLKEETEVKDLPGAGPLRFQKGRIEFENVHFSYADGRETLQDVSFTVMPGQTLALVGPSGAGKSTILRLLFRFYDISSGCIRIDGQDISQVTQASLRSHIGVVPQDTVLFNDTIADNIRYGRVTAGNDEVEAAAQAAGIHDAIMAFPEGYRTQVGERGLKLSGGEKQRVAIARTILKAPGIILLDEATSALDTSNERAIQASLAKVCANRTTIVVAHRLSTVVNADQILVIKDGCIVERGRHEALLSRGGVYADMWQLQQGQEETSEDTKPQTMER
Experiment [19] can be described thus: promoters of myeloid differentiation in arrested cells, primary screen, cell-based, GFP/MAC1 double positive, flow cytometry, validation set (AID 588685;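 active = differentiation response of at least 50%, scaled between solvent and reference control, from cells with both markers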;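 note: compound exposure lasts four days before antibody staining and flow analysis; 0% = DMSO wells and 100% = 5 µM fulvestrant positive control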). The note with it: ER-HoxA9 marrow cells, stronger effect = higher value.

Inconclusive results are not listed. Activity calls are given as the source filed them. Unless noted, the rule behind the calls is not given here.

Beta-adrenergic receptor kinase 1 (Homo sapiens), sequence (P25098 whole entry, looked up): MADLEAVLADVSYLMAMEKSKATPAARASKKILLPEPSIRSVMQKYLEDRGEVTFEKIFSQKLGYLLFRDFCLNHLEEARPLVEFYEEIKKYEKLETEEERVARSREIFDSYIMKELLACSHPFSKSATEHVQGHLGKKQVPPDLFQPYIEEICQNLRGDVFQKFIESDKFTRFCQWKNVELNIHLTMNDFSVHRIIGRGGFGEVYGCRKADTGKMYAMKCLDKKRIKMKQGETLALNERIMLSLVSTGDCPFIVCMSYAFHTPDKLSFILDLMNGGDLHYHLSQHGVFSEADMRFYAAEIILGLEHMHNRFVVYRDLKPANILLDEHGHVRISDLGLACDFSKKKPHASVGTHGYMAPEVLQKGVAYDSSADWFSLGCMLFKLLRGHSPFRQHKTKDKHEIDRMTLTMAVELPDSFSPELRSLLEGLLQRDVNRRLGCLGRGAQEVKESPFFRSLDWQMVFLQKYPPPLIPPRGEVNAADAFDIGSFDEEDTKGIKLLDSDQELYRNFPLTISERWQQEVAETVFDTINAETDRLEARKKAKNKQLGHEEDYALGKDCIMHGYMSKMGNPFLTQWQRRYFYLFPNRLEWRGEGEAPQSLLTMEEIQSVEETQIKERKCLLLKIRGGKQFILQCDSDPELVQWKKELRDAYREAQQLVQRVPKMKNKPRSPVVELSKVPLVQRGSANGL
Beta-2 adrenergic receptor (Homo sapiens), sequence (P07550 whole entry, looked up): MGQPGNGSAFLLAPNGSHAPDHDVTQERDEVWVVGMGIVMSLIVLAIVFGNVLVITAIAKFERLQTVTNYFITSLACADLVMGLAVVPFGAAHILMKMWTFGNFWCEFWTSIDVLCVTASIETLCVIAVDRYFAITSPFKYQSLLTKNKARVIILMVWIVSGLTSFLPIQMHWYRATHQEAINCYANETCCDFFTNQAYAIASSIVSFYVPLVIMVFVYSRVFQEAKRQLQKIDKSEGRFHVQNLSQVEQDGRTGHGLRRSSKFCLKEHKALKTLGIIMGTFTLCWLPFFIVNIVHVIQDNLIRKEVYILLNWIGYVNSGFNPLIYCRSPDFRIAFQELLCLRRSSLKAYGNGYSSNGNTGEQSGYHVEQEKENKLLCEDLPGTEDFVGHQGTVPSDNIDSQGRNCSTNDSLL
AP-2 complex subunit beta (Homo sapiens), sequence (P63010 whole entry, looked up, one chain of several): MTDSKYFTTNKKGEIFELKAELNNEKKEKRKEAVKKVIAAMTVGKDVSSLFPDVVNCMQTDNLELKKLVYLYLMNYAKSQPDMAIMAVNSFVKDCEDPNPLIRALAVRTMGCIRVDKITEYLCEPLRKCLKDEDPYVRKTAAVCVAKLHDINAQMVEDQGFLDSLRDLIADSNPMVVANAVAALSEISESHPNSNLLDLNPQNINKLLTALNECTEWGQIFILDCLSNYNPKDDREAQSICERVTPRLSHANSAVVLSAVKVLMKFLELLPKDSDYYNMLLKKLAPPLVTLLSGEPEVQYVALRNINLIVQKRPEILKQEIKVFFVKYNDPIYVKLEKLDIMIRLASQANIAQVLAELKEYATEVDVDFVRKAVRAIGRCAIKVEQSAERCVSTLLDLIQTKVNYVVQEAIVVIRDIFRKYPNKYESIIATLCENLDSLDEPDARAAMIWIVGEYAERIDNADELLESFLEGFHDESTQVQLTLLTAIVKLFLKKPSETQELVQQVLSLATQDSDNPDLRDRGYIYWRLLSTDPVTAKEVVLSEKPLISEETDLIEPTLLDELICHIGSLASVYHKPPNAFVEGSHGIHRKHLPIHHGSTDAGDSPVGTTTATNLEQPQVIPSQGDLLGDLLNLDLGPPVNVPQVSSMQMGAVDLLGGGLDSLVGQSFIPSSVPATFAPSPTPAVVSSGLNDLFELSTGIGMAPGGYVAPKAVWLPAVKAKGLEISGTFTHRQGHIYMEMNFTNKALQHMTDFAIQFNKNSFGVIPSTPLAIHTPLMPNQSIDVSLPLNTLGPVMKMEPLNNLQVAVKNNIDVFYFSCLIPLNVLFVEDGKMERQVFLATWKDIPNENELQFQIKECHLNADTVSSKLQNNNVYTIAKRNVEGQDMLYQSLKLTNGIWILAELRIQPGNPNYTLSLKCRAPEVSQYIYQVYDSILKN

With `C[C@H]1CCCC(=O)CCC/C=C/c2cc(O)cc(O)c2C(=O)O1`, the percent of DMSO control GFP in experiment [1] was 102% (inactive). Also, the GFP response vs DMSO was 104% (inactive) in [2] and 96.5% (inactive) in experiment [4]. For the same molecule, the percent response of DMSO control in experiment [3] was 96% (inactive). In experiment [5], the GFP response, % of DMSO was 98.3% (inactive). In experiment [6], the double positive events stood at 57.4%. Moreover, in [6], the vesicle binding response is 138% (inactive). The inhibition (as a rule, the change of the read-out against control, counted positive when it falls) in experiment [7] is -0.31% (inactive); in experiment [11], -2.22% (inactive); in experiment [14], 5.6% (inactive); in [15], 0.5% (inactive); in experiment [16], 0.4% (inactive); in experiment [18], 3% (inactive). The superoxide response (% of plate) in experiment [8] is 102% (inactive). Besides, in experiment [9], the aptamer binding inhibition is 3% (inactive). The response in experiment [10] was 2.24% (inactive); in experiment [12], 0.54% (inactive). In addition, in experiment [13], the binding (% of control) is 99% (inactive). Also, in [17], the efflux inhibition (fraction of control) was -0.09 (inactive). Besides, the differentiation response in [19] is -5.68% (inactive).

`Clc1ccc(COC(Cn2ccnc2)c2ccc(Cl)cc2Cl)cc1` (stereo not given): the percent of DMSO control GFP in [1] was 104% (inactive). Further, the GFP response vs DMSO is 111% (inactive) in experiment [2] and 120% (inactive) in [4]. Moreover, the percent response of DMSO control in experiment [3] is 107% (inactive). Moreover, the GFP response, % of DMSO in experiment [5] is 103% (inactive). In experiment [6], this molecule had a double positive events of 62.7%. Also, the vesicle binding response in experiment [6] was 183% (inactive). In addition, the inhibition in experiment [7] is -1.09% (inactive); in [11], 16.5% (inactive); in experiment [14], -1.3% (inactive); in [15], -0.4% (inactive); in [16] it was -7% (inactive); in experiment [18], -31% (inactive). For the same molecule, the superoxide response (% of plate) in [8] was 121% (inactive). Besides, the aptamer binding inhibition in experiment [9] is 3% (inactive). The results for the response in experiment [10] and in experiment [12] were 3.99% (inactive) and 2.69% (inactive), respectively. In [13], the binding (% of control) was 105% (inactive). The efflux inhibition (fraction of control) in experiment [17] was -0.28 (inactive). The differentiation response in experiment [19] is 1.28% (inactive).

Regarding `COc1cccc(Oc2c(C)oc3cc(OC(=O)N(C)C)ccc3c2=O)c1`, the percent of DMSO control GFP in [1] is 102% (inactive). Further, the GFP response vs DMSO is 102% (inactive) in experiment [2] and 99.1% (inactive) in [4]. In addition, in [3], the percent response of DMSO control is 107% (inactive). The GFP response, % of DMSO in [5] is 99.4% (inactive). This molecule also gave a double positive events in experiment [6] of 60.2%. In addition, in experiment [6], the vesicle binding response is 148% (inactive). In addition, the inhibition in [7] was 5.61% (inactive); in [11], 8.84% (inactive); in experiment [14] it was -1.7% (inactive); in experiment [15], -0.4% (inactive); in experiment [16] it was -1.2% (inactive); in [18], 23% (inactive). In experiment [8], the superoxide response (% of plate) is 110% (inactive). In experiment [9], the aptamer binding inhibition was 0% (inactive). For the same molecule, the response in experiment [10] was -2.34% (inactive); in experiment [12] it was -4.25% (inactive). Moreover, in experiment [13], the binding (% of control) was 101% (inactive). For the same molecule, the efflux inhibition (fraction of control) in experiment [17] is -0.02 (inactive). The differentiation response in experiment [19] was -3.11% (inactive).

Regarding `CC12CCC3C(CC=C4CC(O)CCC43C)C1C/C(=C\c1cccc(F)c1)C2=O` (stereo not given), the percent of DMSO control GFP in experiment [1] is 98.2% (inactive). Besides, the GFP response vs DMSO in experiment [2] was 103% (inactive); in experiment [4], 113% (inactive). The percent response of DMSO control in experiment [3] was 95.1% (inactive). Moreover, the GFP response, % of DMSO in experiment [5] is 102% (inactive). This molecule also displayed a double positive events in [6] of 63.9%. In addition, the vesicle binding response in experiment [6] is 171% (inactive). Also, the inhibition in [7] was -7.08% (inactive); in experiment [11], 9.38% (inactive); in experiment [14] it was -0.7% (inactive); in experiment [15], -0.1% (inactive); in experiment [16], -1.4% (inactive); in experiment [18], -1% (inactive). Also, in [8], the superoxide response (% of plate) is 100% (inactive). In addition, the aptamer binding inhibition in experiment [9] was 3% (inactive). Also, the response in [10] was -8.92% (inactive); in experiment [12], -4.42% (inactive). Further, the binding (% of control) in [13] was 98.7% (inactive). For the same molecule, the efflux inhibition (fraction of control) in experiment [17] was -0.13 (inactive). For the same molecule, the differentiation response in [19] was 2.89% (inactive).

Values taken from PubChem BioAssay.
